Screens from PubChem.
NSD2 HMT inh – NSD2 (human) methyltransferase inhibition; O96028; NSD2 peptide methylation, AlphaScreen, 120 min; inhibition, % at 12.5 µM; actives 0.54% (n = 310,000); AID 743445; in the data active = inhibition above about 50%
ALR inh – inhibitors of human sulfhydryl oxidase ALR; AID 485317; purified ALR, DTT oxidation, H2O2 HRP-luminol luminescence; actives 3.8% (n = 290,000); P55789; inhibition, % (no concentration beside the values);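 active = mean replicate inhibition above about 79%, with every replicate also reaching it, limit read from the data; inconclusive = only one of the two criteria met; inactive = mean below limit and not every replicate reaching it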
Target sequence (P55789 whole entry, looked up): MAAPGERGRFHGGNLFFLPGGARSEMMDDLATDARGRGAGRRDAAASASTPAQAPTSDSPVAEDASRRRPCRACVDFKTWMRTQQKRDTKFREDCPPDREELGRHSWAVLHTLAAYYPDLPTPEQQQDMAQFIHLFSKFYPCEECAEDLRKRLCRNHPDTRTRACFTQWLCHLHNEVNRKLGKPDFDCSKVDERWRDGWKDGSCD
CASP6 VEID inh – inhibitors of human caspase-6; inhibition, % at 12.5 µM; P55212; actives 0.53% (n = 350,000); purified caspase-6, Z-VEID-R110 cleavage fluorescence; AID 686996;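 active = mean inhibition across replicates at least about 35%, with every replicate also reaching that limit, limit read from the data; inconclusive = only one of the two criteria met; inactive = neither criterion met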;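 also: 0% = median of neutral control wells and 100% = no fluorescence left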
Target sequence (P55212 24-179 limits assumed): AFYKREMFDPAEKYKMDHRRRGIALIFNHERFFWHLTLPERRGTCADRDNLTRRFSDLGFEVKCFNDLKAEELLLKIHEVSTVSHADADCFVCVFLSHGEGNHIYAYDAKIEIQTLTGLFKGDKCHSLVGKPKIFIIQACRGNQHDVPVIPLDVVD
Target sequence (P55212 194-293 limits assumed): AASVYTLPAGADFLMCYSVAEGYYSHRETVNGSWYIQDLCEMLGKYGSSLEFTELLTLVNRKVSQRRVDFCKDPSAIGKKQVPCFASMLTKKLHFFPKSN
Env fusion inh – HIV envelope-mediated fusion inhibition; HeLa-JRFL Env/CEM21 cell fusion, luciferase; inhibition, % at 12.3 µM; actives 1.1% (n = 360,000);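 active = mean replicate inhibition score of at least 50 and every replicate individually at or above 50; inconclusive = only one of the two criteria met; inactive = mean below 50 and not all replicates reaching 50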;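 also: 0% = plate neutral controls and 100% = maraviroc near 300 nM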
CFTR F508del cor – CFTR F508del correction in bronchial cells. CFBE cells, YFP halide quenching; stimulated with forskolin plus potentiator P3; % fluorescence drop versus neutral controls. activity (quench increase), % at 7.58 µM. actives 0.36% (n = 350,000). AID 720511;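 active = mean added fluorescence quench of at least 8% versus neutral control, with both replicates also reaching 8%; inconclusive = only one of the mean or replicate conditions met; inactive = mean below 8% and not both replicates reaching 8%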;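 also: cells transiently co-express mutant CFTR-F508del with the halide-sensitive YFP; corrector assay measuring rescue of mutant channel to the surface after 24 h compound exposure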
PglD DTNB – inhibitors of Campylobacter jejuni PglD acetyltransferase | purified PglD enzyme, DTNB colorimetric CoA detection | inhibition, % at 12.5 µM | actives 0.098% (n = 360,000) | AID 602405; in the data active = inhibition above about 16%, passing the limit was not always enough; inconclusive = no clear call, values can overlap the other calls
The depositor's hits bear a star; ? = inconclusive; . = no result shown; [ ] = another dose, or the depositor's remark. A selection: hits, their analogues and other compounds. The true share with any hit is near 4.1%.

SMILES	NSD2 HMT inh	ALR inh	CASP6 VEID inh	Env fusion inh	CFTR F508del cor	PglD DTNB
Nc1sccc1C(=O)c1ccccc1	1.6	97.5*	.	.	.	.
O=C([C@H]1[C@H](CO)[C@H]2Cn3c(cccc3=O)[C@H]2N1Cc1ccccn1)N1CCC(Cc2ccccc2)CC1	.	.	40.8*	.	-0.3	.
Cc1c(C(=O)N2CCCCC2)c(S(=O)(=O)NCc2ccc(N(C)C)cc2)c(C)n1C	0.8	98.4*	1.8	-1.6	1.4	-2.8
N=c1c2c(n(Cc3ccc(Br)cc3)c3c1CCC3)CCCC2	0.3	-10.3	-1.3	69.9*	5.8	.
COc1ccc(NC(=O)Nc2ccc3c(c2)C(=O)N([C@H](C)CO)C[C@H](C)[C@H](CN(C)S(=O)(=O)c2cccs2)OCCCC[C@H](C)O3)cc1	.	.	-1.2	10.9[16.7 µM]	2.1	1.6
COc1ccccc1C(=O)Nc1ccc2c(c1)OC[C@H](C)N(C(C)=O)C[C@H](C)[C@H](OC)CN(C)C2=O	.	.	.	60.0*[16.7 µM]	-0.8	-60.2
Nc1ccn([C@@H]2O[C@H](COS(=O)(=O)O)[C@@H](O)[C@H]2O)c(=O)n1	.	5.1	4.1	-16.7	1.7	-2.5
NC(=O)CSc1ncc(-c2ccccc2)[nH]1	-1.4	18.2	6.1	.	-2.1	-1.3
COc1ccc2[nH]c(C(=O)O)c(NS(=O)(=O)c3ccc(C)cc3C)c2c1	3.7	98.2*	2.6	-12.0	-2.7	-0.6
O=C1[C@H](Cc2ccccc2)NCC=CC[C@@H](c2ccco2)N1Cc1ccccc1	.	.	-4.0	33.3	0.7	0.8
CN1Cc2cc(C(=O)c3ccccc3O)cnc2NC1=O	2.0	87.4*	.	.	.	3.4
CCCNC(=O)N(C)C[C@H]1Oc2cc(C#Cc3ccccn3)ccc2S(=O)(=O)N([C@@H](C)CO)C[C@H]1C	.	.	1.1	-10.6[16.7 µM]	-2.4	-5.6
CCN(CCCNC(=O)CN(C)S(=O)(=O)c1cccc2nsnc12)c1ccccc1	.	95.3*	.	-65.0	.	-3.1
COC(=O)c1ccc(NC2CC(=O)N(c3ccccc3C)C2=O)cc1 (stereo not given)	-0.4	-2.1	.	.	.	2.3
CCC(c1nnnn1-c1ccc(OC)cc1)N1CCN(C/C=C/c2ccccc2)CC1 (stereo not given)	.	.	1.4	11.0	-1.9	8.9
COc1cccc(Nc2nc(N)nc(-c3oc4ccccc4c3C)n2)c1	0.2	-1.8	.	23.3	.	4.5
CC(C)(C)c1nnc(NS(=O)(=O)c2cc(Cl)ccc2Cl)s1	-1.3	4.9	1.6	-68.7	0.9	-8.0
COC(=O)c1ccc(C(c2c(C)[nH][nH]c2=O)c2c(C)[nH][nH]c2=O)cc1	0.1	29.8	2.0	4.6	3.4	-0.8
COc1ccc(-n2c(SCC(=O)Nc3ccccc3OC)nc(O)c(Cc3ccccc3)c2=O)cc1	37.6	3.9	2.0	-12.3	-0.7	0.2
CC(C)C1Cc2c(sc3c2c(=O)n(-c2ccccc2)c2n[nH]c(=S)n32)CO1 (stereo not given)	30.7	93.7*	2.1	10.2	4.2	.
O=[N+]([O-])c1ccc(Cl)c(/C=N/n2c(COc3ccccc3)n[nH]c2=S)c1	1.9	95.8*	-1.6	.	-2.5	4.0
COc1ccc(-c2csc(NC(=S)NC(=O)/C=C/c3ccco3)n2)cc1OC	-1.6	-20.7	3.1	.	9.7*	.
CC(C)c1ccc(NC2CCCN(C(=O)CN3CCCC3=O)C2)cc1 (stereo not given)	1.1	82.3*	-9.6	4.0	-1.4	1.1
Cc1cccc(OCC(=O)Nc2ccc(S(=O)(=O)Nc3ccccn3)cc2)c1	9.8	-4.4	1.6	2.4	2.5	.
COc1c(/C=N/Nc2ccc(C(=O)O)cc2)c(CCN(C)C(C)=O)cc2c1OCO2	3.6	96.7*	5.0	-9.3	3.2	.
O=C(Nc1ccc(F)cc1)Nc1nnc(-c2ccccc2)o1	0.7	-9.1	2.6	1.3	-2.0	0.2
CC(C)CC(COCc1cccc(C(F)(F)F)c1)N1CCN(C(=O)c2cccc(C(F)(F)F)c2)CCC1=O (stereo not given)	.	-3.2	-1.6	66.7*	3.9	-2.9
COc1cc(C(=O)NC(=S)NNC(=O)c2cnccn2)cc(OC)c1OC	-2.5	95.9*	.	46.2	.	5.1
